In the library only some 3% were active in any assay of this set; here they are far more common.
TRAIL sens C8 = sensitizes caspase-8 expressing cells to TRAIL. inhibition (viability loss, TRAIL sensitization), % at 10 µM. 1% of 360,000 active. NB7+C8 cells + TRAIL, ATPlite viability luminescence;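 active = compounds causing at least 50% loss of cell viability in the single-dose screen, relative to plate controls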
SENP8 block-1 = inhibitors of human SENP8 protease; Q96LD8; purified SENP8, Z-RLRGG-aminoluciferin cleavage, luminescence; inhibition, % at 10 µM; 1.2% of 330,000 active; AID 2540; in the data active = inhibition above about 50%
Target sequence (Q96LD8 whole entry, looked up): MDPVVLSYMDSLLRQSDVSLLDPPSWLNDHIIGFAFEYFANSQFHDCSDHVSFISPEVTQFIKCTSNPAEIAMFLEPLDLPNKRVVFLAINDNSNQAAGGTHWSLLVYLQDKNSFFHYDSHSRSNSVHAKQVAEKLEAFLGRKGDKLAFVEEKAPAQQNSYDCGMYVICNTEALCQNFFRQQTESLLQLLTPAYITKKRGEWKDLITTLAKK
SENP7 inh = SENP7 protease inhibition; Q9BQF6; recombinant SENP7, Z-RLRGG-aminoluciferin luminescence, 40 min; inhibition, % at 5 µM; 1.5% of 330,000 active; AID 434973;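 active = inhibition above about 50% at the single test dose, limit read from the data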
SENP6 block = blocks the human protease SENP6 | Q9GZR1 | Recombinant SENP6 catalytic domain, aminoluciferin luminescence | inhibition, % at 10 µM | 1.8% of 330,000 active;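 active = inhibition above about 50% at the single tested dose, limit read from the data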
SENP8 block-2 = inhibitors of human SENP8 protease | Q96LD8 | recombinant SENP8, Nedd8 substrate fluorescence | inhibition, % at 20 µM | 0.64% of 360,000 active; in the data active = inhibition mostly above about 40%, no sharp cut-off; inactive = mostly below about 27%
PPC-1+TRAIL kill = kills PPC-1 cancer cells in the presence of TRAIL; PPC-1 cells + TRAIL, ATPLite viability luminescence; cell killing (% activity), % at 4 µM or 5 µM; 0.41% of 220,000 active; AID 1443;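 active = cell killing above 50% in the first pass at 4 µM, then a duplicate retest at 5 µM averaging 50% or more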
SENP8 conf = human SENP8 inhibition, confirmed; inhibition, % at 12.5 µM; shares compounds with SENP7 inh; Recombinant SENP8, Z-RLRGG-aminoluciferin luminescence, 60 min; 40% of 6,200 active; AID 488912;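 active = mean inhibition across replicates above about 50%, limit read from the data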
SENP6 conf = human SENP6 inhibition, confirmed. shares compounds with SENP7 inh. recombinant SENP6, Z-RLRGG-aminoluciferin luminescence. inhibition, % at 12.5 µM. 58% of 6,200 active
SENP7 conf = confirmation of human SENP7 protease inhibitors; shares compounds with SENP7 inh; recombinant SENP7, Z-RLRGG-aminoluciferin luminescence, 40 min; inhibition, % at 12.5 µM; 69% of 6,200 active; AID 488917
Casp3 select = caspase-3 inhibition (SENP selectivity assay); purified caspase-3, Z-DEVD-aminoluciferin luminescence, 60 min; shares compounds with SENP7 inh; inhibition, % at 12.5 µM; 60% of 6,200 active;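 active = mean inhibition above about 50%, limit read from the data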
Target sequence (P42574 28-227 limits assumed): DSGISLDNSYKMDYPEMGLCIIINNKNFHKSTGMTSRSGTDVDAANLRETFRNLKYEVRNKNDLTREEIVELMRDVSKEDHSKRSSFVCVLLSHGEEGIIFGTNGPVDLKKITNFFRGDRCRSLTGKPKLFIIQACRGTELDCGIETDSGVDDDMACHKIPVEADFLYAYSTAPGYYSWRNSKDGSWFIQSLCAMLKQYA
Luc interf = counter-screen for SENP inhibitors: luminescence interference | shares compounds with SENP7 inh | Pre-incubated SENP8/Z-RLRGG-aminoluciferin, luciferase luminescence interference | inhibition, % at 12.5 µM | 39% of 6,200 active | AID 488919;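 active = mean inhibition above about 50% when retested at one dose, limit read from the data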
A number is an active result; – = inactive; · = no result shown.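 The calls were made as follows, unless noted: active = mean inhibition above about 50% in the one-dose retest (limit read from the data); inactive = the rest.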

SMILES	TRAIL sens C8	SENP8 block-1	SENP7 inh	SENP6 block	SENP8 block-2	PPC-1+TRAIL kill	SENP8 conf	SENP6 conf	SENP7 conf	Casp3 select	Luc interf
O=C(O)c1cccc(NC(=S)N/N=C/c2ccccn2)c1	–	62	77	–	–	–	77	76	95	–	75
c1ccc(CSc2ncnc3c2cnn3-c2ccccc2)cc1	–	54	72	71	–	–	–	–	–	–	–
CC(C)(C)OC(=O)NCc1ccc(NC(=O)c2nc[nH]c2C(=O)Nc2cc(Br)ccc2F)cc1	–	·	·	·	–	·	·	·	·	·	·
CC(C)(C)c1ccc(C(=O)Nc2ccccc2Cl)cc1	–	70.0	75.6	80.4	–	–	–	76.1	94.2	60.1	61.4
CCOC(=O)c1sc(=NC(=O)c2ccccc2)n(C)c1C	–	–	54	–	–	–	–	–	–	–	–
O=C(O)C1CC(c2ccc(F)cc2)=NO1 (stereo not drawn)	–	–	–	–	–	–	·	·	·	·	·
O=C(Nc1ccc(N2CCCC2)cc1)c1ccccc1F	–	–	–	–	–	–	·	·	·	·	·
COc1ccc(-c2nc(-c3cccnc3)no2)cc1	–	67	84	77	–	–	78	78	96	86	–
O=C(NC1CCCCC1)C(Cc1ccccc1)N1C(=O)C2C3CCC(C3)C2C1=O (stereo not drawn)	–	–	80	–	–	–	–	–	–	–	–
CC(O)(c1ccccc1)c1nc(-c2ccc3c(c2)OCO3)cs1 (stereo not drawn)	–	·	·	·	–	·	·	·	·	·	·
CC(=O)Oc1ccc(C(=O)NCc2ccc3c(c2)OCO3)cc1	–	–	–	–	–	·	·	·	·	·	·
O=C(Nc1ccc(F)c(Cl)c1)c1ccc2c(=O)n3c(nc2c1)CCCCC3	–	–	69	76	–	–	–	60	91	62	–
CCOC(=O)c1sc(NC(=O)Nc2ccccc2Cl)cc1C	77	95	99	95	–	63	95	96	100	89	–
Cc1ccc(NC2=CC(=O)C(=O)c3ccccc32)c(C)c1	–	–	–	51	–	·	–	–	–	–	–
NC(=O)c1ccccc1NC(=O)Nc1ccc(F)c(Cl)c1	–	92	96	92	–	–	64	88	99	90	91
CCOc1cc(/C=C2\C(=O)N(c3ccc(C(N)=O)cc3)N=C2C)ccc1OC(=O)c1cccs1	–	–	68	63	66	–	–	–	–	–	–
COC(=O)C1(C(F)(F)F)C2C=CC(C2)N1S(=O)(=O)c1ccc(C)cc1 (stereo not drawn)	–	–	–	–	–	·	·	·	·	·	·
CC(=O)NCCCc1nc2ccccc2n1Cc1ccccc1F	–	–	55	–	–	–	–	–	–	–	–
CN(Cc1ccccc1)C(=O)c1ccc(NC(=O)Cc2ccc(NC(=O)C3CCN(S(=O)(=O)c4cccc([N+](=O)[O-])c4)CC3)cc2)cc1	–	·	·	·	–	·	·	·	·	·	·
O=C(NC1=NCCS1)c1csc2ccccc12	–	60	73	81	–	–	–	68	89	78	74
CCc1ccc(NC(=O)[C@H](Cc2ccccc2)NC(=O)C2CCN(C(=O)[C@@H](N)CC(C)C)CC2)cc1	–	–	–	–	–	·	·	·	·	·	·
Cc1cccc(NS(=O)(=O)c2ccc(C(=O)NCC(c3ccco3)N3CCCCC3)cc2)c1C (stereo not drawn)	–	–	–	–	–	·	·	·	·	·	·
O=C(Nc1ccc(Oc2ccccc2)cc1)C1CC1	–	–	–	–	–	–	·	·	·	·	·
Cc1noc(NS(=O)(=O)c2ccc(NC(=O)c3cnc4scc(C)n4c3=O)cc2)c1C	–	–	–	67	–	–	–	–	69	82	–
CS(=O)(=O)c1ccc(C(=O)Nc2ccc(N3CCOCC3)cc2)c(Cl)c1	–	–	–	–	–	–	·	·	·	·	·
SMILES	TRAIL sens C8	SENP8 block-1	SENP7 inh	SENP6 block	SENP8 block-2	PPC-1+TRAIL kill	SENP8 conf	SENP6 conf	SENP7 conf	Casp3 select	Luc interf
CCOC(=O)c1cc2c(=O)c3cc(C)ccc3oc2nc1C	–	71	92	–	–	·	–	–	–	60	–
O=C1N/C(=C\c2nc3ccccc3s2)c2ccccc21	·	84	98	92	·	–	–	–	–	–	–
COc1ccccc1N1CCN(/N=C/c2ccc(Cl)c([N+](=O)[O-])c2)CC1	–	–	–	–	–	·	·	·	·	·	·
COc1ccc(NC(=O)Nc2nnc(-c3cccs3)s2)cc1	–	–	–	–	–	–	·	·	·	·	·
CCOc1ncccc1C(=O)NCc1ccccc1Cl	–	–	–	–	–	–	·	·	·	·	·
COC(=O)c1cccc(NC(=O)c2cccc(OC)c2)c1	–	65	84	85	–	–	69	71	94	85	78
CC(=O)c1cccc(-c2ccc3c(=O)[nH]c(Nc4ccccc4)cc3c2)c1	–	97	95	99	–	·	95	97	95	97	–
CC(/C=C/c1ccco1)=N\NC(=O)COc1ccc(C)c(C)c1	–	–	–	–	–	–	·	·	·	·	·
O=C(Oc1ccc[nH]c1=O)c1ccc(F)cc1	–	·	·	·	–	·	·	·	·	·	·
O=C(Nc1ccc(-c2noc(CCc3ccccc3)n2)cc1)c1ccco1	–	55	60	78	–	–	68	71	90	53	–
O=C1NC(=O)/C(=C\c2ccc(Br)o2)S1	–	–	–	55	–	·	56	51	62	52	–
Cc1ccc(CSc2nnc(SCC(=O)N/N=C/c3c[nH]c4ccccc34)s2)cc1	–	·	·	·	–	·	·	·	·	·	·
COc1ccc2c(CC(=O)N3CCc4ccccc43)coc2c1	–	71.7	85.1	84.7	–	–	81.0	80.7	93.2	80.6	61.4
Cn1cc(/C=C2\SC(=O)N(c3ccccc3)C2=O)c2ccccc21	–	–	–	–	–	–	·	·	·	·	·
Cc1ccc(C(=O)c2ccc(C)cc2)cc1	–	–	–	–	–	–	·	·	·	·	·
CC(C)c1ccc(C2CC(=O)c3cnc(NC(=O)c4ccco4)nc3C2)cc1 (stereo not drawn)	–	–	–	–	–	·	·	·	·	·	·
CCC(C)(C)c1ccc(OCCCC[n+]2ccc(C)cc2)c(C(C)(C)CC)c1	·	–	–	–	·	–	·	·	·	·	·
